# From PubChem BioAssay (NCI)
# The panel holds about 83,000 compounds, 20% with a hit somewhere; the sample as a whole holds those more often.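 The endpoint reported here, percent growth, reads 100 for growth as untreated, 0 for no net growth and -100 for all cells dead.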 A number with no mark means an inactive call. Activity calls are given as the source filed them. How the source made its calls: active means growth percent below 10; inactive means the rest. Where a SMILES comes first, the peptide text is derived from it. Bridges are numbered along the chain shown (N, C = ends). [ ]: non-standard residue; d: D form. The star is where a group is joined. ξ: configuration not given here. ξNMePhe(4-NMe2) = CNC(Cc1ccc(N(C)C)cc1)C(=O)O; Picolinoyl(3-OH) = O=C(c1ncccc1O)*; ξPip(4-oxo) = O=C1CCNC(C(=O)O)C1; Phg = N[CH](C(=O)O)c1ccccc1; Abu = CC[CH](N)C(=O)O
# Tested on: RXF 393 renal
# Assay: NCI-60 one-dose screen, 48 h (100 = growth as untreated, 0 = no growth, -100 = all killed)
# Conditions: 10 µM
row,SMILES,growth
1,N#CC1(Nc2ccc3c4c(cccc24)CC3)CCCCC1,89.8%
2,CCCC1(c2ccccc2)NC(=O)NC1=O (stereo not drawn),109%
3,O=C(NN=C1CCCCC1)C(=O)NN=C1CCCCC1,107%
4,CC1CCCC(CC(N)=O)CC1 (stereo not drawn),117%
5,CC(=O)OC(OC(C)=O)C1CCCO1 (stereo not drawn),115%
6,CCOc1ccc(/C=N/N=C(N)N)cc1OCC,111%
7,COc1ccc2c(NCCCCCCCCNc3c4ccccc4nc4cc(OC)ccc34)c3ccccc3nc2c1,-74.3% (active)
8,Nc1ncnc2[nH]ncc12,14.9%
9,Cc1ccc(C(=O)c2ccccc2)c(C)c1,116%
10,O=C(c1ccc(Cl)cc1)c1ccccc1Cl,93.3%
11,COc1cc2c(cc1O)CC[C@@H]1C2CC[C@@]2(C)C1CC[C@@H]2O (stereo partly drawn),-4.44% (active)
12,CC(=O)OCC1=CC2OC(=O)C3=COC(OC4OC(CO)C(O)C(O)C4O)C1C32 (stereo not drawn),36.8%
13,CC1(C)N=C(N)N=C(N)N1c1cccc(Br)c1,66.8%
14,C/C(=C\c1ccc([N+](=O)[O-])cc1)C(=O)O,102%
15,Oc1ccccc1-c1nnco1,74%
16,CO[C@H]1C[C@@H]2CC[C@@H](C)[C@@](O)(O2)C(=O)C(=O)N2CCCC[C@H]2C(=O)O[C@H]([C@H](C)C[C@@H]2CC[C@@H](O)[C@H](OC)C2)CC(=O)[C@H](C)C=C(C)[C@@H](O)[C@@H](OC)C(=O)[C@H](C)C[C@H](C)/C=C/C=C/C=C1C,14.1%
17,Cc1cccc(C(=O)N(C(C)C)C(C)C)c1,107%
18,CC1(C)/C(=C\CO)C2CCC1C2 (stereo not drawn),113%
19,CN(C)c1ccc(S(=O)(=O)O)cc1,103%
20,O=[N+]([O-])c1ccc(/C=C/C=C/c2ccccc2)c(Cl)c1,103%

row,SMILES,growth
1,N#CSc1cc(S(N)(=O)=O)ccc1N,119%
2,CCC1NC(=O)C(NC(=O)c2ncccc2O)C(C)OC(=O)C(c2ccccc2)NC(=O)C2CC(=O)CCN2C(=O)C(Cc2ccc(N(C)C)cc2)N(C)C(=O)C2CCCN2C1=O (stereo not drawn) (tested in a mixture with another compound) ({Picolinoyl(3-OH)}-T[Abu]P[ξNMePhe(4-NMe2)][ξPip(4-oxo)][Phg]; ester 1-C; configuration not given here),27.6%
3,C=CCNc1ccccc1,113%
4,CCOC(=O)C(CCC(C)C)C(=O)OCC,110%
5,COc1cccc(Sc2ccc([N+](=O)[O-])c3no[n+]([O-])c23)c1,-54% (active)
6,CC1CC(O)CC(C)(C)C1 (stereo not drawn),115%
7,Oc1ccccc1O,94.4%
8,Clc1ccc(-c2n[nH]c3c2Cc2ccccc2-3)cc1Cl,154%
9,CC1OC(Oc2c(-c3ccc(O)c(O)c3)oc3cc(O)cc(O)c3c2=O)C(O)C(O)C1O (stereo not drawn),110%
10,O=c1[nH]nc(SC2CCCCC2)c(=O)[nH]1,129%
11,CC(C)C1CCCCC1O (stereo not drawn),112%
12,CCC(C#N)(CC)c1ccccc1,115%
13,CC(=O)c1ccc(C(C)(C)C)cc1,95.2%
14,CC(C)OC(=O)c1cc(NC(=S)OC(C)C)ccc1Cl,35.8%
15,Cc1cc2ccccc2c(O)c1C#N,118%
16,OCCN1CCOCC1,119%
17,CC(=O)Oc1ccc(Br)cc1C(=O)O,98.8%
18,C#CCSc1nnnn1-c1ccc(Br)c(C)c1,68.3%
19,c1ccc2c(c1)Sc1ccccc1S2,99.5%

# Tested on: SF-268 CNS
# Assay: as above
# Conditions: 10 µM
row,SMILES,growth
1,N#CC1(Nc2ccc3c4c(cccc24)CC3)CCCCC1,97%
2,CCCC1(c2ccccc2)NC(=O)NC1=O (stereo not drawn),98.3%
3,O=C(NN=C1CCCCC1)C(=O)NN=C1CCCCC1,99.1%
4,CC1CCCC(CC(N)=O)CC1 (stereo not drawn),104%
5,CC(=O)OC(OC(C)=O)C1CCCO1 (stereo not drawn),97.8%
6,CCOc1ccc(/C=N/N=C(N)N)cc1OCC,96.2%
7,COc1ccc2c(NCCCCCCCCNc3c4ccccc4nc4cc(OC)ccc34)c3ccccc3nc2c1,-99.3% (active)
8,Nc1ncnc2[nH]ncc12,29.9%
9,Cc1ccc(C(=O)c2ccccc2)c(C)c1,102%
10,O=C(c1ccc(Cl)cc1)c1ccccc1Cl,111%
11,COc1cc2c(cc1O)CC[C@@H]1C2CC[C@@]2(C)C1CC[C@@H]2O (stereo partly drawn),50.6%
12,CC(=O)OCC1=CC2OC(=O)C3=COC(OC4OC(CO)C(O)C(O)C4O)C1C32 (stereo not drawn),120%
13,CC1(C)N=C(N)N=C(N)N1c1cccc(Br)c1,37.2%
14,C/C(=C\c1ccc([N+](=O)[O-])cc1)C(=O)O,105%
15,Oc1ccccc1-c1nnco1,65.4%
16,CO[C@H]1C[C@@H]2CC[C@@H](C)[C@@](O)(O2)C(=O)C(=O)N2CCCC[C@H]2C(=O)O[C@H]([C@H](C)C[C@@H]2CC[C@@H](O)[C@H](OC)C2)CC(=O)[C@H](C)C=C(C)[C@@H](O)[C@@H](OC)C(=O)[C@H](C)C[C@H](C)/C=C/C=C/C=C1C,56.2%
17,Cc1cccc(C(=O)N(C(C)C)C(C)C)c1,99%
18,CC1(C)/C(=C\CO)C2CCC1C2 (stereo not drawn),111%
19,CN(C)c1ccc(S(=O)(=O)O)cc1,91.9%
20,O=[N+]([O-])c1ccc(/C=C/C=C/c2ccccc2)c(Cl)c1,111%

row,SMILES,growth
1,N#CSc1cc(S(N)(=O)=O)ccc1N,108%
2,CCC1NC(=O)C(NC(=O)c2ncccc2O)C(C)OC(=O)C(c2ccccc2)NC(=O)C2CC(=O)CCN2C(=O)C(Cc2ccc(N(C)C)cc2)N(C)C(=O)C2CCCN2C1=O (stereo not drawn) (tested in a mixture with another compound) ({Picolinoyl(3-OH)}-T[Abu]P[ξNMePhe(4-NMe2)][ξPip(4-oxo)][Phg]; ester 1-C; configuration not given here),79.8%
3,C=CCNc1ccccc1,104%
4,CCOC(=O)C(CCC(C)C)C(=O)OCC,92.5%
5,COc1cccc(Sc2ccc([N+](=O)[O-])c3no[n+]([O-])c23)c1,62.6%
6,CC1CC(O)CC(C)(C)C1 (stereo not drawn),91.9%
7,Oc1ccccc1O,87.2%
8,Clc1ccc(-c2n[nH]c3c2Cc2ccccc2-3)cc1Cl,109%
9,CC1OC(Oc2c(-c3ccc(O)c(O)c3)oc3cc(O)cc(O)c3c2=O)C(O)C(O)C1O (stereo not drawn),104%
10,O=c1[nH]nc(SC2CCCCC2)c(=O)[nH]1,98.8%
11,CC(C)C1CCCCC1O (stereo not drawn),99.5%
12,CCC(C#N)(CC)c1ccccc1,99.3%
13,CC(=O)c1ccc(C(C)(C)C)cc1,102%
14,CC(C)OC(=O)c1cc(NC(=S)OC(C)C)ccc1Cl,92%
15,Cc1cc2ccccc2c(O)c1C#N,103%
16,OCCN1CCOCC1,117%
17,CC(=O)Oc1ccc(Br)cc1C(=O)O,106%
18,C#CCSc1nnnn1-c1ccc(Br)c(C)c1,99.2%
19,c1ccc2c(c1)Sc1ccccc1S2,109%
